Active and inactive are the calls of the source. Unless noted, no stated cut-off is given here; in the data, active means inhibition above about 42%; inactive means the rest.
What was measured:
[1] = target: Nuclear receptor coactivator 3 (Homo sapiens) (UniProt Q9Y6Q9); test: NCOA3 GAL4-fusion reporter inhibition – cell-based, luminescence, quadruplicate, confirmation (AID 588792;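 active means mean inhibition over 43.08%, the solvent-only control mean plus 3 SD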;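 further: 0% = DMSO treated cells and 100% = gossypol at 36 µM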); details: HEK293 GAL4-SRC3 luciferase reporter, at 3.6 µM, stronger effect = higher value
[2] = tested on: transactivating tegument protein VP16 (Human herpesvirus 1), Gal4-VP16 luciferase reporter; test: repression of VP16-driven luciferase reporter – cell-based, luminescence, high throughput, counter-screen for SRC3 inhibitor project (AID 588794; in the data active means inhibition above about 30%); details: mammalian cells, at 3.6 µM, stronger effect = higher value
[3] = target: Nuclear receptor coactivator 1 (Homo sapiens) (UniProt Q15788); test: NCOA1 GAL4-fusion reporter inhibition – cell-based, luminescence, quadruplicate, confirmation (AID 588820;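 active means mean inhibition above 46.68%, the untreated control wells mean plus 3 SD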;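 further: 0% = DMSO wells and 100% = gossypol 36 µM treated wells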); details: HEK293 GAL4-SRC1 luciferase reporter, at 3.6 µM, stronger effect = higher value
[4] = repression of VP16-driven luciferase reporter – cell-based, luminescence, high throughput, counter-screen for SRC1 inhibitor project (AID 588824; in the data active means inhibition above about 25%); details: cell-based VP16 transactivation luciferase luminescence; at 3.6 µM; stronger effect = higher value
[5] = StAR promoter reporter inhibitors, counter-screen for LRH-1 inverse agonist project, cell-based, luminescence, high throughput (AID 651611; in the data active means inhibition above about 28%); details: StAR promoter luciferase reporter counterscreen, at 3.6 µM, stronger effect = higher value
[6] = target: Nuclear receptor subfamily 5 group A member 2 (Homo sapiens) (UniProt O00482); test: NR5A2 activity suppression in reporter cells – cell-based, luminescence, confirmation (AID 651613); details: cell-based LRH-1 luciferase reporter, inverse agonism; at 3.6 µM; stronger effect = higher value;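 further: HEK293T cells co-transfected with LRH-1 and StAR promoter luciferase reporter; 0% = vehicle wells and 100% = parental cells lacking receptor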
[7] = target: Steroidogenic factor 1 (Homo sapiens) (UniProt Q13285); test: inverse agonism at SF1 nuclear receptor – cell-based, luminescence, high throughput, counter-screen for LRH-1 inverse agonist project (AID 651614; in the data active means inhibition above about 44%;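 further: cells cotransfected with StAR promoter reporter and SF1 expression vector; 0% = vehicle on cells with receptor and 100% = vehicle on cells lacking receptor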); details: cell-based SF1 luciferase reporter, at 3.6 µM, stronger effect = higher value
[8] = compounds suppressing VP16-driven luciferase signal – cell-based, luminescence, high throughput, counter-screen for LRH-1 inverse agonist project (AID 651615; in the data active means inhibition above about 33%); details: Gal4-VP16 luciferase reporter cells, at 3.6 µM, stronger effect = higher value
[9] = tested on: transactivating tegument protein VP16 (Human herpesvirus 1); test: compounds suppressing VP16-driven luciferase signal – cell-based, luminescence, single concentration, counter-screen for SRC2 inhibitor project (AID 652007; in the data active means inhibition above about 36%); details: cell-based VP16 transactivation luciferase reporter, at 8.9 µM, stronger effect = higher value
[10] = target: Nuclear receptor coactivator 2 (Homo sapiens) (UniProt Q15596); test: inhibition of GAL4-SRC2 driven luciferase expression – cell-based, luminescence, HEK293, triplicate, confirmation (AID 652008;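 active means mean inhibition above 46.5%, the solvent-only control mean plus 3 SD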;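 further: 0% = DMSO-treated cells and 100% = Gossypol at 36 µM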); details: HEK293 GAL4-SRC2 luciferase reporter, at 8.9 µM, stronger effect = higher value

Measured: inhibition

Sequence of Steroidogenic factor 1 (Homo sapiens) (Q13285 whole entry, looked up, the tested form may be a part): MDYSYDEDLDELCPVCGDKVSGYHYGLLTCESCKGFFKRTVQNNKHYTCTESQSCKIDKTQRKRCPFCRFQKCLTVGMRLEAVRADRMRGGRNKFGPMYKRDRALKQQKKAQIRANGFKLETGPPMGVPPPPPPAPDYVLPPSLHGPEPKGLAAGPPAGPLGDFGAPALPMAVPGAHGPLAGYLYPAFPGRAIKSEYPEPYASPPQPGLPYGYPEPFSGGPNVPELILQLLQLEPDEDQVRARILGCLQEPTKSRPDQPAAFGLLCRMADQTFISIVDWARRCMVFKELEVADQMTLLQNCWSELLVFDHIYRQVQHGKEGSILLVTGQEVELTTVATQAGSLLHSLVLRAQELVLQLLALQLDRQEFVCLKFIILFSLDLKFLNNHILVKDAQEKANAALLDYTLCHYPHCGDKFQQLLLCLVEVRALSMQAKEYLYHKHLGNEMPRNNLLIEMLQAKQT
Sequence of Nuclear receptor coactivator 1 (Homo sapiens) (Q15788 whole entry, looked up, the tested form may be a part): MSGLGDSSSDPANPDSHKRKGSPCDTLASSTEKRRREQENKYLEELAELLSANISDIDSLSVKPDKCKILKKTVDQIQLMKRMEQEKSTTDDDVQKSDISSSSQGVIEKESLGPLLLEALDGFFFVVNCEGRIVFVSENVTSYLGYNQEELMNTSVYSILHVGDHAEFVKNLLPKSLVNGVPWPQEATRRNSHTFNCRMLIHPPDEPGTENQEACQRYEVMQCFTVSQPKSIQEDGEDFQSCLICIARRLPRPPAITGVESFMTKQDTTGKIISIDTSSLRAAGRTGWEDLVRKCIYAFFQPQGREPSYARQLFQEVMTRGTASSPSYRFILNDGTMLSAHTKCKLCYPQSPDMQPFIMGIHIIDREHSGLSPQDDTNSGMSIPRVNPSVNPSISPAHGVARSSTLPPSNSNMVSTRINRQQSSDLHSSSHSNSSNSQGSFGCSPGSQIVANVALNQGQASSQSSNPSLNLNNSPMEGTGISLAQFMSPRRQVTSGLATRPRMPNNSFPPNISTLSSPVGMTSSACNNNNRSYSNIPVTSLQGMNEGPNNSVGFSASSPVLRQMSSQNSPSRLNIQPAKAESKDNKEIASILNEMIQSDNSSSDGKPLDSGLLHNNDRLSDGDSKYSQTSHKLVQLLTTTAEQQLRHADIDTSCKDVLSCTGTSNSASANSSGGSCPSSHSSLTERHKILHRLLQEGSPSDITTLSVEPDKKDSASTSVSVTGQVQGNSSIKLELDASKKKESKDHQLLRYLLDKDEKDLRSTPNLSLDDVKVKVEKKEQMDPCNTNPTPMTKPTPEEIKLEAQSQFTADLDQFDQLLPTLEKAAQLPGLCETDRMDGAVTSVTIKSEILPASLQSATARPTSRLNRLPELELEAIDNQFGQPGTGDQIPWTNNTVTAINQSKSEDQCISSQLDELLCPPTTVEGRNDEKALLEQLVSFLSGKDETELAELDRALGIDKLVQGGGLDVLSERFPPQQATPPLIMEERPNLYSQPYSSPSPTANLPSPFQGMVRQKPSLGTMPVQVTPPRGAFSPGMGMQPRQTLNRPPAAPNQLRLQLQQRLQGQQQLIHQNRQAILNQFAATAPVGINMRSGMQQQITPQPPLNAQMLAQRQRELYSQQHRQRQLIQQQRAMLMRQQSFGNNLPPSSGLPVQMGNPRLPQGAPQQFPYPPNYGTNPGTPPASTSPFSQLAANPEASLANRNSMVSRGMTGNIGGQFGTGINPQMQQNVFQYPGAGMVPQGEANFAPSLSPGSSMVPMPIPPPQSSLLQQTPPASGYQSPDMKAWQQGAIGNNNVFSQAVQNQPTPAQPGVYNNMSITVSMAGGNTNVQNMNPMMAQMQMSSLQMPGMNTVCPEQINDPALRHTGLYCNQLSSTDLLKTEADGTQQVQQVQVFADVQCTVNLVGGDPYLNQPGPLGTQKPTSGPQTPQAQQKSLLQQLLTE
Sequence of Nuclear receptor coactivator 2 (Homo sapiens) (Q15596 whole entry, looked up, the tested form may be a part): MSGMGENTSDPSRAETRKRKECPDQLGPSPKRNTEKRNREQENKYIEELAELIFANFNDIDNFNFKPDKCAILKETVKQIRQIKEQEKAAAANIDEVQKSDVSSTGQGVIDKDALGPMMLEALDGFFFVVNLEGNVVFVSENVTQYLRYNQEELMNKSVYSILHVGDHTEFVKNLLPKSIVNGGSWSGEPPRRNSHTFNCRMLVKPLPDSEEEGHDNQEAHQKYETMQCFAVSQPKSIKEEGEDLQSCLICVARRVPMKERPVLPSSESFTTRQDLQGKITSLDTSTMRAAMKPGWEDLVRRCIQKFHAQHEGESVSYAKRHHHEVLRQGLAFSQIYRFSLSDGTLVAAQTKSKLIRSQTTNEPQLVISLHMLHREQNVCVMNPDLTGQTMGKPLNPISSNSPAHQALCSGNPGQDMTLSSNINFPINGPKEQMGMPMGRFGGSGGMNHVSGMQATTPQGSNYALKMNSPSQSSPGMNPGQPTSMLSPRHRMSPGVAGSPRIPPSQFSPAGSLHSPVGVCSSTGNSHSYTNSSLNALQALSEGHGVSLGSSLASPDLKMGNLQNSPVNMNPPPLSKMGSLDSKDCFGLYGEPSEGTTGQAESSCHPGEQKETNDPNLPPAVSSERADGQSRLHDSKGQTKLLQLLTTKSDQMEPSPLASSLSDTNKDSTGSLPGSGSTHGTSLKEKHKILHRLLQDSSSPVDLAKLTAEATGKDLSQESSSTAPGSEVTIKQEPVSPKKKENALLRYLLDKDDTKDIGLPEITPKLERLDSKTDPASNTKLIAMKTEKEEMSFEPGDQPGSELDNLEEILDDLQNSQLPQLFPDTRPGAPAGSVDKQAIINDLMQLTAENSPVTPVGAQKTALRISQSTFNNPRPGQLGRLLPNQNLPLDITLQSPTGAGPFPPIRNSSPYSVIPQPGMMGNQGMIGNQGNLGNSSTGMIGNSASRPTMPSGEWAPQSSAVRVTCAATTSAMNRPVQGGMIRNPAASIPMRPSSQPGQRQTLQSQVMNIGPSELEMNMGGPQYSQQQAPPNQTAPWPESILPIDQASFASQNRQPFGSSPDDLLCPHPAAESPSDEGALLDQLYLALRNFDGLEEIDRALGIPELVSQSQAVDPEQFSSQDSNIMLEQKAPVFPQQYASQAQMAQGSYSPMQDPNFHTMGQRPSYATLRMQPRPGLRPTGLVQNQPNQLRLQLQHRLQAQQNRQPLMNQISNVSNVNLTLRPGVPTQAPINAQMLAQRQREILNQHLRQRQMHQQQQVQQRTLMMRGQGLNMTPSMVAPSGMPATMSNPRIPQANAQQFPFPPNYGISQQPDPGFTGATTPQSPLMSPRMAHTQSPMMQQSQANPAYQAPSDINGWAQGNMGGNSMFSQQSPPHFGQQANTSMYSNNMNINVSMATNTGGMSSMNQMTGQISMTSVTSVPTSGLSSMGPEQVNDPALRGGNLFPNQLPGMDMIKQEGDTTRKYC
Sequence of Nuclear receptor coactivator 3 (Homo sapiens) (Q9Y6Q9 whole entry, looked up, the tested form may be a part): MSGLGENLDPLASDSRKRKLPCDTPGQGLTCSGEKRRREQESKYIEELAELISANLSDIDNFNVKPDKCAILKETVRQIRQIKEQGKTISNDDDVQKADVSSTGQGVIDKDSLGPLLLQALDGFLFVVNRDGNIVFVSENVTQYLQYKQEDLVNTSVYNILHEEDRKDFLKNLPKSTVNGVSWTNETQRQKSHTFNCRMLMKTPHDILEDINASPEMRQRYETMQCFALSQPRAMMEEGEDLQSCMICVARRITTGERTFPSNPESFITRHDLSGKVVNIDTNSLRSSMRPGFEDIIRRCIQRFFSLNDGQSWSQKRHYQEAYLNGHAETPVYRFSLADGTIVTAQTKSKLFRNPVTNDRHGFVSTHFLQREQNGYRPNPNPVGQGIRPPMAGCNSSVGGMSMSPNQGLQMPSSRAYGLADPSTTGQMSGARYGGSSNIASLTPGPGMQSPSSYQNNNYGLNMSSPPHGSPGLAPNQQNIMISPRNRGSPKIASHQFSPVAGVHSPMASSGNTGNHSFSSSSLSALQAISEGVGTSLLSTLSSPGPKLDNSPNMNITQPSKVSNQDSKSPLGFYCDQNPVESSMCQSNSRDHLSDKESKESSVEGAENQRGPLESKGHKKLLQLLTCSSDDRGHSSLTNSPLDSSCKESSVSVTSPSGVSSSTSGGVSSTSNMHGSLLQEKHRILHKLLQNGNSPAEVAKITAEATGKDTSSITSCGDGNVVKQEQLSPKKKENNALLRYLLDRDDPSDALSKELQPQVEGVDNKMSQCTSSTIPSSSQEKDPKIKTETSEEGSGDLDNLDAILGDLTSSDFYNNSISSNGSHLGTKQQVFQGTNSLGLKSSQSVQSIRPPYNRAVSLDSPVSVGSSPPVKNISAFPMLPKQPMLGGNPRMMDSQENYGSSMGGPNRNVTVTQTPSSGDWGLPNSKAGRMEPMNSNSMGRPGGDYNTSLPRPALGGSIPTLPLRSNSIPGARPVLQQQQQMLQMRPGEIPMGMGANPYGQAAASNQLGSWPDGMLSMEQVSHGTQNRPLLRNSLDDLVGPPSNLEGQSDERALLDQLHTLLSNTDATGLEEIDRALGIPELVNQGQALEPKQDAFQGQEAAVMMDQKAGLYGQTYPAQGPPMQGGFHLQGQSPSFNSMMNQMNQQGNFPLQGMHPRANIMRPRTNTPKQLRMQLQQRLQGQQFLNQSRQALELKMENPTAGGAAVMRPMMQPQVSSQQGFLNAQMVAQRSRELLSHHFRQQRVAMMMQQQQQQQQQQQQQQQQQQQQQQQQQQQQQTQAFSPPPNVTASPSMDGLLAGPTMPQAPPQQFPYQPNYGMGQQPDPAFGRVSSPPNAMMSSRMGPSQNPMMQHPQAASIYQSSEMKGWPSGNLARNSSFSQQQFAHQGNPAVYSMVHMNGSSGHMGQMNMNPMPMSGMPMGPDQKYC

CCCc1ccc(-c2ccc(/C=C/C(=O)O)cc2)nc1
active: [1] 76% | [2] 71.9% | [3] 70.6% | [4] 67.7% | [5] 77.9% | [6] 85.6% | [7] 76.9% | [8] 68.6% | [9] 85.7% | [10] 94.6%

COC(=O)c1cn(NC(=O)c2cc([N+](=O)[O-])ccc2F)c(=O)c2ccccc12
inactive: [9] 27.7%
active: [1] 83.8% | [2] 83.6% | [3] 51.1% | [4] 81% | [5] 89% | [6] 102% | [7] 92.9% | [8] 84.3% | [10] 64.7%

CCOc1cc(CNc2ccc3c(c2)OCCO3)cc(Br)c1OC
inactive: [3] -15.9% | [4] -7.96% | [6] -55.6% | [7] 23.8% | [8] -1.87% | [9] 1.28%
active: [1] 50.5% | [2] 29.5% | [5] 39.5% | [10] 48.8%

Cc1ccc(-c2nc(-c3ccccn3)no2)cc1
active: [1] 59.3% | [2] 48.7% | [4] 43.9% | [5] 39.1% | [7] 52% | [9] 66.8% | [10] 85.5%
inactive: [3] 29% | [6] 11% | [8] 25%

CC(C)(C)NCC(=Cc1ccccc1)C(=O)c1ccccc1
inactive: [3] -38.5%
active: [1] 50% | [2] 82.9% | [4] 87.5% | [5] 44.6% | [6] 84.1% | [7] 84.3% | [8] 89.1% | [9] 72.5% | [10] 71.1%

Cc1cccc(-n2ncc3c(N(C)C4CCCCC4)ncnc32)c1
inactive: [3] 28.5% | [6] 11.5% | [8] 29%
active: [1] 72.9% | [2] 64.4% | [4] 46.4% | [5] 60.6% | [7] 52.7% | [9] 52.5% | [10] 83%

C[C@@H](C(=O)Nc1ccc2c(c1)OCCO2)n1c(=O)[nH]c2ccccc2c1=O
active: [10] 68.7%
inactive: [1] 34.5% | [2] -0.03% | [3] -4.84% | [4] -17.6% | [5] -11.4% | [6] -28.3% | [7] 20.2% | [8] -18.1% | [9] 3.58%

CC(C)(C)c1ccc(C(=O)Nc2sc3c(c2C(=O)O)CCC3)cc1
active: [1] 48.4% | [2] 73% | [4] 73.4% | [5] 77.2% | [6] 95.7% | [7] 90.7% | [8] 77.3%
inactive: [3] 42.3% | [9] 8.37% | [10] 10.1%

O=C(/C=C/Nc1ccccc1Br)c1ccccn1
inactive: [3] 10.4%
active: [1] 48.5% | [2] 32.8% | [4] 33.1% | [5] 58.2% | [6] 42.5% | [7] 62.7% | [8] 36.1% | [9] 64.9% | [10] 82.7%

Nc1ccc(-c2cc3ccccc3oc2=O)cc1
inactive: [2] 20.6% | [3] 45% | [4] 18.9%
active: [1] 43.5% | [5] 52.2% | [6] 73.5% | [7] 65.2% | [8] 34.1% | [9] 67.1% | [10] 94.6%

CC(C)c1ccc(-c2nc3ccccc3s2)cc1
active: [1] 80.1% | [2] 73.8% | [3] 56% | [4] 53.8% | [5] 78.9% | [6] 42.9% | [7] 74.5% | [8] 51.7% | [9] 64.7% | [10] 86.8%

Clc1ccc(-n2ncc3c(NCCN4CCOCC4)ncnc32)cc1
inactive: [1] 37.8% | [2] -3.35% | [3] 3.19% | [4] -21.6% | [6] -30.3% | [7] 33.4% | [8] -23.4%
active: [5] 28.4% | [9] 36.7% | [10] 58.9%

Cc1cc(C(=O)COC(=O)c2ccccc2O)c(C)n1Cc1cccs1
active: [1] 85.3% | [2] 84.9% | [3] 71.1% | [4] 74.4% | [5] 85% | [6] 59% | [7] 80.2% | [8] 73.6% | [9] 81% | [10] 92.7%

Cc1ccc2oc(/N=C(\N)NC(=O)C(C)(C)C)nc2c1
active: [1] 82.8% | [2] 73.6% | [3] 65.2% | [4] 61.1% | [5] 80.4% | [6] 51.4% | [7] 75.4% | [8] 61.7% | [9] 77.6% | [10] 91.5%

O=C(CSCC(=O)Nc1ccccc1)N/N=C/c1c(O)ccc2ccccc12
inactive: [3] 45.4% | [9] -14.6% | [10] 21.6%
active: [1] 49.3% | [2] 30.7% | [4] 33.4% | [5] 86% | [6] 102% | [7] 91.5% | [8] 82.9%

c1csc(CNc2ccc3c(c2)OCCO3)c1
inactive: [1] 23.3% | [2] -33.9% | [3] -25.5% | [4] -34.9% | [5] -19.7% | [6] -77.1% | [7] -20.9% | [8] -49.8%
active: [9] 60.7% | [10] 47.1%

CCCNC1=C(N(C(C)=O)c2cccc(F)c2)C(=O)c2ccccc2C1=O
inactive: [9] 24.1% | [10] 34.3%
active: [1] 49.9% | [2] 65.3% | [3] 58.6% | [4] 67.2% | [5] 68.9% | [6] 68.8% | [7] 88% | [8] 69.2%

COc1cccc(-c2nnc3n2N=C(C(C)(C)C)CS3)c1
inactive: [9] 26.6%
active: [1] 89.1% | [2] 64.5% | [3] 72.3% | [4] 71.4% | [5] 56.7% | [6] 64.9% | [7] 60.9% | [8] 75.4% | [10] 73.7%

CCOc1c(Br)cc(CNc2ccc3c(c2)OCCO3)cc1OC
inactive: [1] 14.5% | [2] 8.55% | [3] -25.8% | [4] 9.33% | [5] 3.55% | [6] 3.36% | [7] 19.9% | [8] 26.2% | [9] -28.8% | [10] 21.9%

CC1CCc2c(sc(NC(=O)CSc3ncn[nH]3)c2C#N)C1 (stereo not given)
active: [1] 56% | [2] 66.1% | [4] 61.4% | [5] 32.5% | [6] 56.7% | [8] 61.9% | [9] 87% | [10] 90.2%
inactive: [3] 31.9% | [7] 39.5%

From PubChem BioAssay
